# Results: ChEMBL document CHEMBL1157539, “Thousands of chemical starting points for antimalarial lead identification” (Nature, 2010)
# How the values were obtained:
# Type in all cases: functional
# Plasmodium falciparum [1] = test: GSK_TCMDC: Inhibition of Plasmodium falciparum 3D7 in whole red blood cells, using parasite LDH activity as an index of growth. Test compounds present at 2uM
# Plasmodium falciparum [2] = test: GSK_TCMDC: Inhibition of Plasmodium falciparum Dd2 in whole red blood cells, using parasite LDH activity as an index of growth. Test compounds present at 2uM
# HepG2 = test: GSK_TCMDC: Percent inhibition of human HepG2 cell line. Test compounds present at 10uM.
Structure (SMILES),Inhibition (Plasmodium falciparum [1]),Inhibition (Plasmodium falciparum [2]),Inhibition (HepG2)
CC(=O)c1c(Cc2cccc(C(F)(F)F)c2)c[nH]c1C,94%,92%,6%
CCCCc1cc(NCC)nc(Nc2cccc(OC)c2)n1,97%,69%,9%
Cl.N#Cc1ccc2c(c1)CCN(CCC1CCC(Nc3ncnc4ccccc34)CC1)C2 (centres undefined),100%,96%,65%
Cn1cncc1C(=O)Nc1cccc(-c2csc(-c3nc4ccccc4[nH]3)c2)c1,100%,64%,15%
O=C(Cc1ccccc1)NC(CCN1CCC(N(C2CC2)S(=O)(=O)c2cccc(C(F)(F)F)c2)CC1)c1ccc(Cl)c(Cl)c1 (centres undefined),85%,27%,19%
CN1CCCN(Cc2cccc(-c3cccc(NC(=O)c4ccc(Cl)cc4)c3)c2)CC1.O=C(O)C(F)(F)F,100%,44%,35%
Cc1cccc2nc(-c3cccc(-c4cccc(CN5CCN(c6ccc(C#N)cn6)CC5)c4)c3)[nH]c12.O=C(O)C(F)(F)F,94%,34%,11%
Cc1ccc(Oc2c(-c3ccccc3CN3CCCC3CN(C)C)cnn(C)c2=O)cn1.O=C(O)C(F)(F)F (centres undefined),88%,9%,0%
Cc1cccc2nc(-c3cccc(-c4ccc(NC(=O)Nc5ccc(Cl)cc5)cc4)c3)[nH]c12,100%,96%,63%
COc1ccc(S(=O)(=O)Nc2ccc(C(=O)NCc3ccccc3C(F)(F)F)cc2)cc1N1CCN(CC2CC2)CC1.O=C(O)C(F)(F)F,92%,5%,27%
CCN(CC)c1ccc2nc(N)nc(N)c2c1Cl.Cl,92%,1%,62%
COCCN(C(=O)Cc1cccs1)C(C(=O)NCc1ccc(OC)cc1)c1ccc(C(C)C)cc1 (centres undefined),96%,59%,0%
Cc1ccccc1C1CCN(C2CCC(NC(=O)c3ccc(-c4ccccc4F)o3)CC2)CC1 (centres undefined),99%,66%,42%
Cc1cc(N2CCN(C)CC2)nc2ccc(NC(=O)c3cccc(N(C)C)c3)cc12,85%,23%,9%
Cc1cc(N[C@@H](CC(C)C)C(=O)NCCOc2ccccc2)nc(NCCc2ccc(F)cc2)n1.O=C(O)C(F)(F)F,95%,54%,25%
CCOc1cccc(C2c3c(oc4ccccc4c3=O)C(=O)N2CCN(CC)CC)c1 (centres undefined),100%,66%,5%
COc1cc2nc(N(C)C)nc(Nc3ccc(OCc4ccccc4)cc3)c2cc1OC,100%,100%,91%
O=C(Nc1ccc(OC2CCN(Cc3ccc(F)cc3)CC2)c(Cl)c1)c1ccc(F)cc1.O=C(O)C(F)(F)F,97%,95%,37%
COc1ccc(C(C(=O)NC2CCN(C[C@H](O)c3ccnc4ccc(OC)cc34)CC2)N2CCN(Cc3ccccc3)CC2)cc1 (some centres undefined),100%,72%,18%
CC(C)(CNCc1ccc(F)c(F)c1)c1nc(-c2ccnc(N)n2)c(-c2ccc(Cl)c(O)c2)[nH]1.Cl,99%,79%,41%
Clc1ccc2c(NN=Cc3ccccc3)ccnc2c1,100%,94%,0%
CCOC(=O)c1nc(-c2ccccc2)[nH]c1NC(=S)NC1CCCCC1,96%,1%,6%
CC(C)(C)CC(C)(C)c1ccc(O)c(C(=O)Nc2cccc([N+](=O)[O-])c2)c1,95%,97%,49%
Cc1ccc(CN2CCCN(Cc3cccc(NC(=O)c4ccc(Cl)c(Cl)c4)c3)CC2)cc1.O=C(O)C(F)(F)F,96%,18%,32%
Cc1cccc2nc(-c3ccc(-c4ccc(NC(=O)NC5CC5c5ccccc5)cc4)cc3)[nH]c12 (centres undefined),96%,3%,28%
COc1cc2nc(NCCC(C)C)n3nc(-c4ccccc4)nc3c2cc1OC,94%,97%,0%
Cc1ccc2[nH]c(-c3ccccc3)cc(=NN=Cc3cccnc3)c2c1,99%,39%,12%
COc1cc2nc(NCC3CCCO3)n3nc(-c4ccccc4)nc3c2cc1OC (centres undefined),92%,97%,0%
